C diff growth: inhibitors of Clostridium difficile growth; Clostridium difficile clinical isolate growth, OD600, 24 h; stronger effect = lower value; growth activity, negative = inhibition, % at 16 µg/mL (by protocol); 86,000 tested, 0.25% active;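 active = mean growth activity at or below -80% and every replicate also at or below -80%; inconclusive = mean at or below -80% but some replicate above -80%; inactive = mean growth activity above -80%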;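 also: 0% = DMSO wells and -100% = levofloxacin 16 µg/mL wells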
T cruzi growth-1: inhibitors of T. cruzi proliferation. T. cruzi beta-gal in NIH3T3, GalScreen luminescence, 90 h. inhibition, % at 8.34 µM. 77,000 tested, 5.9% active. AID 624255;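 active = mean inhibition above about 93%, with at least 55% of replicates each passing it, limit read from the data, passing the limit was not always enough; inconclusive = only one of those two conditions holds; inactive = neither condition holds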
Pf Dd2 inh: inhibitors of Plasmodium falciparum Dd2 growth | P. falciparum Dd2 growth, SYBR Green, 72 h; stronger effect = lower value | activity change, % at 10 µM | 94,000 tested, 2.3% active; in the data active = activity change below about -80%; inconclusive = no clear call, values can overlap the other calls
T cruzi growth-2: inhibitors of T. cruzi proliferation; shares compounds with T cruzi growth-1; T. cruzi beta-gal in NIH3T3, GalScreen luminescence, 90 h; inhibition, % at 8.35 µM; 5,600 tested, 72% active; AID 651739;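 active = mean replicate inhibition above about 95% and at least 55% of replicates individually reaching it, limit read from the data; inconclusive = only one of the two criteria is met; inactive = neither criterion is met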
T cruzi growth-3: Trypanosoma cruzi proliferation inhibition; inhibition, % at 2.09 µM; shares compounds with T cruzi growth-1; T. cruzi beta-gal in NIH3T3, GalScreen luminescence, 90 h; 5,600 tested, 21% active; AID 651740;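 active = mean inhibition above about 95%, with at least 55% of replicates also reaching it, limit read from the data; inconclusive = meets just one of the two conditions; inactive = meets neither condition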;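 also: plate controls were neutral control median for no effect and positive control median for full effect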
NIH3T3 tox: NIH/3T3 (mouse) viability loss; shares compounds with T cruzi growth-1; NIH/3T3 viability, CellTiter-Glo ATP luminescence, 90 h; AID 651742; 5,600 tested, 14% active; cytotoxicity (signal decrease), % at 8.35 µM;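 active = mean signal decrease across replicates above about 35% based on untreated-well scatter, with enough replicates individually passing, limit read from the data; inconclusive = no rule stated though some were filed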;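 also: 0% = median of neutral control wells and 100% = median of positive control wells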
3T3 cytotox 2: NIH/3T3 (mouse) viability loss; shares compounds with T cruzi growth-1; NIH/3T3 viability, CellTiter-Glo ATP luminescence, 90 h; inhibition, % at 24.9 µM; 5,600 tested, 56% active;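 active = mean loss of cell viability signal at or above a set limit, and enough replicates individually reaching it; inconclusive = meets only the mean limit or only the replicate share; inactive = meets neither condition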;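 also: 0% = median of neutral control wells and 100% = median of positive control wells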
* = called active by the depositor; ? = inconclusive; · = no result shown. Compounds with a hit are over-represented: about 6.7% of the library has one in this group of screens.

SMILES	C diff growth	T cruzi growth-1	Pf Dd2 inh	T cruzi growth-2	T cruzi growth-3	NIH3T3 tox	3T3 cytotox 2
CNC[C@@H]1Oc2cc(C#CC(C)(C)O)ccc2S(=O)(=O)N([C@@H](C)CO)C[C@H]1C	-2	20	-11	·	·	·	·
C[C@H](CO)N1C[C@H](C)[C@H](CN(C)Cc2ccc3c(c2)OCO3)OCCCC[C@H](C)Oc2ccc(NC(=O)Nc3ccc(F)cc3)cc2C1=O	16	88	-15	·	·	·	·
C[C@@H]1CN([C@H](C)CO)C(=O)c2cc(NS(=O)(=O)c3cn(C)cn3)ccc2O[C@H]1CN(C)S(=O)(=O)c1ccc(F)cc1	·	85	5	·	·	·	·
C[C@@H]1CCCCO[C@H](CN(C)S(=O)(=O)c2ccc(F)cc2)[C@H](C)CN([C@@H](C)CO)C(=O)c2cc(NS(=O)(=O)c3ccc(F)cc3)ccc2O1	12	110*	-60	113*	81	2	4
C[C@H]1CN([C@@H](C)CO)C(=O)CCCn2nncc2CO[C@@H]1CN(C)Cc1ccc(C(=O)Nc2ccccc2N)cc1	-7	103*	-6	111*	64	24	12
Cc1cccc(S(=O)(=O)N2CCCCN3[C@H](CO)[C@@H](c4ccc(C#CC(C)C)cc4)[C@H]3C2)c1	3	?	-42	102*	?	27	103*
COCCNC[C@@H]1[C@@H](c2ccccc2)[C@@H](CO)N1c1nc(C)c(C)s1	-3	87	-62	·	·	·	·
CO[C@H]1CN(C)C(=O)c2ccc(NC(C)=O)cc2OC[C@H](C)N(C(=O)c2ccccn2)C[C@H]1C	·	10	-2	·	·	·	·
COc1ccc(C#Cc2ccc([C@H]3[C@H]4CN(C(=O)Nc5cccc(F)c5)CCCCN4[C@H]3CO)cc2)cc1	17	113*	-29	104*	85	1	15
C[C@H]1CN([C@@H](C)CO)C(=O)c2cc(NC(=O)c3ccncc3)ccc2O[C@@H]1CN(C)Cc1ccc(-c2ccccc2)cc1	-4	·	-14	·	·	·	·
O=C(NCC[C@H]1CC[C@@H](NS(=O)(=O)c2cccc(F)c2)[C@H](CO)O1)Nc1cc(F)ccc1F	10	-4	-4	·	·	·	·
O=C(c1ccccc1F)N1C[C@@H]2[C@H](c3ccccc31)[C@@H](CO)N2C(=O)c1ccc(F)cc1	3	-6	-6	·	·	·	·
c1cncc(-c2ccc(C3[C@@H]4CN(Cc5ccc6c(c5)OCO6)C[C@H]3N4)cc2)c1 (stereo partly specified)	-4	·	-37	·	·	·	·
Cc1ccc(S(=O)(=O)N(C)C[C@H]2OCCCC[C@@H](C)Oc3ccc(NC(=O)CCC(F)(F)F)cc3C(=O)N([C@H](C)CO)C[C@H]2C)cc1	·	·	-50	·	·	·	·
C[C@@H]1CN([C@@H](C)CO)S(=O)(=O)c2ccc(C#Cc3ccccc3)cc2O[C@H]1CN(C)S(=O)(=O)c1cn(C)cn1	-8	72	-75	·	·	·	·
CCC(=O)N[C@@H]1CC[C@@H](CCNC(=O)Nc2ccc(C(F)(F)F)cc2)O[C@@H]1CO	·	12	0	·	·	·	·
C[C@@H]1CN([C@H](C)CO)C(=O)c2cc(C#CCc3ccccc3)cnc2O[C@H]1CN(C)Cc1cccc(F)c1	·	72	-60	·	·	·	·
COCC#Cc1cnc2c(c1)C(=O)N([C@@H](C)CO)C[C@H](C)[C@@H](CN(C)Cc1ccc(-c3ccccc3)cc1)O2	-6	·	-30	·	·	·	·
C[C@@H]1CCCCO[C@@H](CN(C)S(C)(=O)=O)[C@H](C)CN([C@@H](C)CO)C(=O)c2cc(NC(=O)c3ccncc3)ccc2O1	·	31	27	·	·	·	·
Cc1ccc(S(=O)(=O)Nc2ccc3c(c2)CC(=O)N([C@@H](C)CO)C[C@H](C)[C@@H](CN(C)Cc2ccc(Cl)c(Cl)c2)O3)cc1	44	23	-24	·	·	·	·
COc1ccc(NC(=O)N(C)C[C@@H]2OCCCC[C@@H](C)Oc3ccc(NC(=O)Cc4ccccc4)cc3C(=O)N([C@@H](C)CO)C[C@@H]2C)cc1	-5	31	-58	·	·	·	·
C[C@H](CO)N1C[C@H](C)[C@@H](CN(C)C(=O)c2cccc(F)c2)Oc2cc(-c3ccncc3)ccc2S1(=O)=O	4	110*	-47	95	52	22	44*
C[C@@H]1CN([C@@H](C)CO)S(=O)(=O)c2ccc(/C=C/c3ccccc3)cc2O[C@@H]1CN(C)C(=O)Nc1ccc(F)cc1	-2	123*	-89*	102*	104*	32	48*
COc1ccc(S(=O)(=O)Nc2ccc3c(c2)C(=O)N([C@H](C)CO)C[C@H](C)[C@@H](CN(C)Cc2ccc(C(F)(F)F)cc2)OCCCC[C@@H](C)O3)cc1	-2	98*	-38	102*	38	9	84*
CNC(=O)C[C@H]1CC[C@H]2[C@@H](COc3ccc(NC(=O)Nc4ccc(C)cc4)cc3C(=O)N2C)O1	22	20	-1	·	·	·	·
SMILES	C diff growth	T cruzi growth-1	Pf Dd2 inh	T cruzi growth-2	T cruzi growth-3	NIH3T3 tox	3T3 cytotox 2
COc1ccc(CN(C)C[C@H]2OCCCC[C@@H](C)Oc3ccc(NS(=O)(=O)c4ccc(Cl)cc4)cc3C(=O)N([C@@H](C)CO)C[C@H]2C)cc1	6	?	-59	82	68	38*	106*
O=C(C[C@H]1CC[C@H]2[C@@H](COC[C@@H](O)CN2C(=O)c2ccccc2)O1)Nc1ccccc1	0	·	29	·	·	·	·
CCCN(C)C[C@@H]1Oc2cc(C#Cc3ccc(F)cc3)ccc2S(=O)(=O)N([C@H](C)CO)C[C@@H]1C	11	14	-24	·	·	·	·
C[C@H](CO)N1C[C@H](C)[C@@H](CN(C)C(=O)C2CCOCC2)Oc2cc(C3=CCCC3)ccc2S1(=O)=O	-3	?	-24	67	6	20	29*
COc1cccc(S(=O)(=O)N2CCCCN3[C@H](C2)[C@@H](c2ccc(-c4cccnc4)cc2)[C@@H]3CO)c1	-2	114*	-65	112*	84	23	51*
COCC#Cc1cnc2c(c1)C(=O)N([C@@H](C)CO)C[C@@H](C)[C@@H](CN(C)S(=O)(=O)c1cn(C)cn1)O2	-6	-20	35	·	·	·	·
COc1ccc2c3c(n(C)c2c1)[C@@H](CO)NCC31CCN(Cc2ccncc2)CC1	8	·	-69	·	·	·	·
C[C@@H]1CN([C@@H](C)CO)C(=O)c2cc(C#CCN(C)C)cnc2O[C@@H]1CN(C)Cc1ccc(C(=O)O)cc1	2	109*	17	?	22	-15	1

Screens from PubChem BioAssay.
